From PubChem BioAssay (NCI) come the findings set out here.

Each structure is given as a SMILES string. The panel holds about 83,000 compounds, 20% with a hit somewhere; the sample as a whole holds those more often.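 The endpoint reported here, percent growth, reads 100 for growth as untreated, 0 for no net growth and -100 for all cells dead.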 Values without a mark were called inactive. Active and inactive are the calls of the source. How the source made its calls: active means growth percent below 10; inactive means the rest.

For this test, the system named is HOP-62 NSCLC. Nature of the test: NCI-60 one-dose screen, 48 h (100 = growth as untreated, 0 = no growth, -100 = all killed). Conditions: 10 µM.
With `O=C(Nc1ccc(I)cc1F)c1cc(-c2ccc(F)cc2F)ccc1O`, the growth was -10.6% (active). For `CN1CCN(c2ccc(C(=O)/C=C/c3ccc(C#N)cc3)cc2)CC1`, the growth was 89.1%. For the compound `Cc1ccc([N+](=O)[O-])c(C(=O)Nc2ccc(-c3ccc4c(c3)NC(=O)/C4=C\c3ccc[nH]3)cc2)c1`, the growth was 86%. Then `CN1CCO/C1=C(/NC(=O)c1ccc(Cl)cc1)[P+](c1ccccc1)(c1ccccc1)c1ccccc1`, with 95%; and `CNCc1cccc2c1OCCCCCC[C@@](C)(O)CC1(CC1)S(=O)(=O)c1ccc(cc1)-c1cnc(N)c(n1)C(=O)N2`, with -84.3% (active); and `Cc1cccc(NC(=O)CSc2nc3ccc(F)cc3c(=O)n2-c2ccc(Cl)cc2)c1C`, with 26.5%. Turning to `CC(=O)OC[C@@]1(C)C2CC[C@]3(C)C(CC=C4C5CC(C)(C)CC[C@]5(C(=O)Nc5ccccc5)CC[C@]43C)[C@@]2(C)C[C@@H](OC(C)=O)[C@@H]1OC(C)=O` (some centres not stated), the growth is 32.8%. In the case of `CC1=C2C(=C[C@@](C)(COCOCCCl)[C@@H]2O)C(=O)[C@](C)(O)C12CC2`, the growth was -51.1% (active). On to `CCN1CCN(Cc2ccc(NC(=O)c3cccc(-n4cc(-c5ccc(NC(C)=O)nc5)nn4)c3)cc2C(F)(F)F)CC1`, for which the growth is 121%.

In the case of `O=C(c1ccc(O)cc1)C1[C@H](c2ccc(Br)cc2)[C@@H](c2ccccc2)NC12C(=O)Nc1ccccc12` (some centres not stated), the growth is 39.4%.

As for `Nc1nnc(-c2c[nH]c3ccc(F)cc23)c(-c2c[nH]c3ncccc23)n1`, the growth is 57.4%.

For the compound `O=C(c1ccc(Cl)cc1)C1[C@H](c2ccccc2Br)[C@@H](c2ccccc2)NC12C(=O)Nc1ccc(Cl)cc12` (some centres not stated), the growth was 38.9%.
